Data reported in PubChem BioAssay AID1159580 (chemical genetic matrix, 2015).
Hit rate of the full screen: of about 5,500 compounds, about 2,000 (36%) were called active. Inconclusive results (about 18%) are left out. Cut-off read from the data, not from the text of the source: active = normalized growth mostly below about 0.91 (no sharp cut-off); inconclusive = no clear call, values can overlap the other calls; inactive = mostly above about 0.92. This is one part of the list.

Assay: chemical genetic growth profiling, strain panel (AID 1159580);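 note: tested at 20 µM; growth read once vehicle control cultures reached saturation at 30 °C; 1 = growth at the plate median or of vehicle wells; lower values mean less growth of the strain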
Details: S. cerevisiae deletion strains, growth OD
[1] = locus YAL013W, strain DEP1, stronger effect = lower value
[2] = locus YDR150W, strain NUM1, stronger effect = lower value
[3] = locus YGR078C, strain PAC10, stronger effect = lower value
[4] = locus YNL153C, strain GIM3, stronger effect = lower value
[5] = locus YPL241C, strain CIN2, stronger effect = lower value

Measured: normalized growth

Nc1ccc(C(=O)/C(=C\c2cccc([N+](=O)[O-])c2)C(=O)c2ccc(-c3ccccc3)cc2)cc1
inactive: [1] 0.99 | locus YBR229C, strain ROT2, stronger effect = lower value 0.984 | locus YDL101C, strain DUN1, stronger effect = lower value 0.997 | [2] 0.975 | locus YEL061C, strain CIN8, stronger effect = lower value 0.999 | [3] 0.997 | locus YHR030C, strain SLT2, stronger effect = lower value 0.869 | locus YHR087W, strain rtc3, stronger effect = lower value 0.993 | locus YJL187C, strain SWE1, stronger effect = lower value 1 | locus YJR043C, strain POL32, stronger effect = lower value 0.979 | locus YJR075W, strain HOC1, stronger effect = lower value 0.997 | locus YKL190W, strain CNB1, stronger effect = lower value 0.997 | locus YLR039C, strain RIC1, stronger effect = lower value 1 | locus YLR058C, strain SHM2 (second series), stronger effect = lower value 0.987 | locus YLR085C, strain ARP6, stronger effect = lower value 0.877 | locus YLR262C, strain YPT6, stronger effect = lower value 0.915 | locus YML094W, strain GIM5, stronger effect = lower value 0.993 | locus YMR219W, strain ESC1, stronger effect = lower value 0.988 | locus YMR263W, strain SAP30, stronger effect = lower value 1.01 | [4] 0.966 | locus YNL298W, strain CLA4 (second series), stronger effect = lower value 0.936 | locus YNL322C, strain KRE1, stronger effect = lower value 0.971 | locus YNR030W, strain Alg12, stronger effect = lower value 0.955 | locus YPL055C, strain LGE1, stronger effect = lower value 1 | [5] 0.949 | locus YPR135W, strain CTF4, stronger effect = lower value 0.945

CCN1C[C@]2(C)CC[C@H](O)[C@@]34C5C[C@@H]6[C@@H](OC)C[C@@](O)(C5[C@H]6O)[C@@H](CC23)C14 (some centres not stated)
inactive: [1] 1.01 | locus YAL040C, strain CLN3, stronger effect = lower value 1 | locus YCL061C, strain MRC1 (second series), stronger effect = lower value 1 | [2] 0.996 | locus YDR363W, strain ESC2, stronger effect = lower value 1.03 | locus YER002W, strain NOP16, stronger effect = lower value 1.01 | [3] 0.999 | locus YGR229C, strain SMI1, stronger effect = lower value 1.02 | locus YMR307W, strain GAS1, stronger effect = lower value 0.999 | locus YNL128W, strain TEP1, stronger effect = lower value 1 | [4] 1.01 | locus YNL175C, strain NOP13, stronger effect = lower value 1.01 | locus YNL197C, strain WHI3, stronger effect = lower value 1.01 | locus YNL224C, strain SQS1, stronger effect = lower value 0.997 | locus YOR083W, strain WHI5 (second series), stronger effect = lower value 1.01 | [5] 1
